About 14,000 (4.5%) of roughly 310,000 compounds showed an effect of 50% or more. The effect is printed as a negative number. The full list was thinned out, with strong results kept by preference.
What follows are compounds tested against human ether-à-go-go-related gene (hERG) potassium channel (human, UniProt Q12809) (assay: primary screen, population patch clamp on CHO cells stably expressing hERG; higher = less effect of the substance).
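Note: peak tail current of the secondary pulse compared with the same well before compound.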

Sequence of human ether-à-go-go-related gene (hERG) potassium channel (Q12809 whole entry, looked up): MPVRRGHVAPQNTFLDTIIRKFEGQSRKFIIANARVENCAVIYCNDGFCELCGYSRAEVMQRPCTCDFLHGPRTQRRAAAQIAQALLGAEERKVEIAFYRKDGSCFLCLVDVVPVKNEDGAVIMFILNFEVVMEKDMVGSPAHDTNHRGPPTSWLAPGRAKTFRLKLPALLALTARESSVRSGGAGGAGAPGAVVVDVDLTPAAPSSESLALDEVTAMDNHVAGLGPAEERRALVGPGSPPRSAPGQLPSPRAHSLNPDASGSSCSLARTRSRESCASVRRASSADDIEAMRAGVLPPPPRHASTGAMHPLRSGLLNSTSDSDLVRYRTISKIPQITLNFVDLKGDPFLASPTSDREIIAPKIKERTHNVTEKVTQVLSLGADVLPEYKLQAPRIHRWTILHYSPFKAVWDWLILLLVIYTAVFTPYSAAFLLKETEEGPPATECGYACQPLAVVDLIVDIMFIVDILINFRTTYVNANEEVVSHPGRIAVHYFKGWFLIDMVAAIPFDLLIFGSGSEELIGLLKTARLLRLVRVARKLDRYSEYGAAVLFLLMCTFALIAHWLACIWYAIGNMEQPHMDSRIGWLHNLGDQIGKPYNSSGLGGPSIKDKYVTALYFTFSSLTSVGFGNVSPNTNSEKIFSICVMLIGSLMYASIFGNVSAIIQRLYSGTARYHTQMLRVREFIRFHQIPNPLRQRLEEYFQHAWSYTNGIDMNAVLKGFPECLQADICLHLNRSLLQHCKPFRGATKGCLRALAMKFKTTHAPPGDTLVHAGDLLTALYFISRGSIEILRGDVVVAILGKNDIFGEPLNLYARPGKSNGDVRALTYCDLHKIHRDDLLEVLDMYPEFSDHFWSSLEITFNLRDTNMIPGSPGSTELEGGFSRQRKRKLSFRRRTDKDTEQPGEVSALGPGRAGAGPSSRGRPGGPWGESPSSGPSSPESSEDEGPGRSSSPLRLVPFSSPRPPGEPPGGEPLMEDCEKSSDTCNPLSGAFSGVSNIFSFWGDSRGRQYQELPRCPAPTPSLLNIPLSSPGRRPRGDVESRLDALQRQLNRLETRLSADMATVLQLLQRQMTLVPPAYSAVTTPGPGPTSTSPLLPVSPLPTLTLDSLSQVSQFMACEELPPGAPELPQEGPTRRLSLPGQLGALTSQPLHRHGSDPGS

Compound	hERG current change (%, negative = inhibition) at 10uM [%]
CCC1C(=O)CC(c2ccc([N+](=O)[O-])cc2)NC1c1ccc([N+](=O)[O-])cc1 (centres unmarked)	-76.3
COc1cc2c(cc1OC)CN(CC(O)c1ccccc1)CC2 (centres unmarked)	14.4
COc1cc(NC(=O)c2ccc(Cl)cc2)c(Cl)cc1NC(=O)c1cccnc1	1.74
CCc1nn(CC(=O)N2CCN(c3cc(C)ccc3C)CC2)c(=O)c2cc3occc3n12	13
OCC1(CCOc2ccccc2)CCN(Cc2cn[nH]c2-c2ccccc2)CC1	-74.4
Cc1cc(C)c(OCCN(C)C)c(Cl)c1.O=C(O)C(=O)O	-21.1
Cc1ccc(N2CC(C(=O)N3CCC(C(=O)Nc4cccc(Br)c4)CC3)CC2=O)cc1 (centres unmarked)	-60.1
CCCCn1c(=S)[nH]c2ccccc2c1=O	13.7
CC(C)C(OC(=O)CN1C(=O)c2ccccc2C1=O)C(=O)NC1CCCC1 (centres unmarked)	18.7
Cc1ccc(OCC(=O)N2CCCC(CO)(CCOc3ccccc3)C2)cc1 (centres unmarked)	-30.4
COC(=O)c1cc(S(=O)(=O)NCC2CCN(CCc3cccs3)CC2)c[nH]1	-51.1
COc1ccc(CNC[C@@H](CCCCN(C)Cc2ccc(OC)cc2)N2C[C@H](c3ccccc3)N(CCc3ccc(Cl)c(Cl)c3)C(=O)C2=O)cc1	-80.3
CC(C)Oc1ccc(N2CC(C(=O)Nc3ccccc3C(=O)NC3CC3)CC2=O)cc1 (centres unmarked)	-66.2
CCOC(=O)c1c(-c2ccccc2)nc2ccc(Cl)cn12	30
CCCn1c(SCC(=O)Nc2c(C)cccc2CC)nnc1C(C)C	3.71
CCCCN(C)C(=O)c1nc2ccccn2c1CN1CCN(c2cnccn2)CC1	-12.4
O=C(CN(CCc1ccccc1)S(=O)(=O)c1ccc(Cl)cc1)N/N=C/c1ccccc1C(=O)O	14.6
O=C(CCc1nc(-c2ccccc2)no1)NC1CCCCCC1	1.28
COc1ccc(CNC(=O)CN2CCN(S(=O)(=O)c3cccs3)CC2)cc1OC	1.64
CCOCCCN(C(=O)c1snc(C(N)=O)c1N)C(C(=O)NCCC(C)C)c1ccc(F)cc1 (centres unmarked)	-23.6
O=C(NCC1CCCN(Cc2ccccc2F)C1)c1cccc(C(F)(F)F)c1 (centres unmarked)	-52.1
O=C(c1ccc(COc2ccccc2Cl)o1)N1N=C(C(F)F)CC1(O)C(F)F (centres unmarked)	17.1
CCOC(=O)c1c(CN2CCN(CC#N)CC2)n(C)c2cc(Br)c(OC)cc12	10.9

Compound	hERG current change (%, negative = inhibition) at 10uM [%]
CCn1cc(C(=O)NCc2cccc(C(F)(F)F)c2)c(=O)c2ccc(C)nc21	2.71
CCc1nc(Nc2ccccc2OC)c2oc3ccccc3c2n1.Cl	12.5
CC1CCN(c2ccc3nnc(CCC(=O)NCCCOC(C)C)n3n2)CC1	2.68
CCOc1ccc(S(=O)(=O)NCC(c2ccc3c(c2)OCO3)N2CCN(C)CC2)cc1 (centres unmarked)	-59.2
CC(C)NC(=O)COc1coc(CN2CCN(C(=O)c3ccco3)CC2)cc1=O	10.3
CC(=O)N1c2ccc(S(=O)(=O)NCC3CCC(C(=O)N4CCCCC4)CC3)cc2CC1C (centres unmarked)	12.2
Fc1ccc(C2CC(c3ccc(F)cc3)n3ncnc3N2)cc1 (centres unmarked)	-60
CCC(CC)C(=O)Nc1cc(C(=O)NCCc2ccccc2)ccc1Cl	-8.24
COc1cccc(Nc2ncc(C(=O)O)c3ccccc23)c1	-1.48
COc1cc(NS(=O)(=O)c2ccc(NC(=S)NC(=O)c3ccco3)cc2)ncn1	20.4
COC(=O)c1ccc(COc2ccc3ccc(=O)oc3c2)o1	8.66
COc1ccc(CC2(CO)CCN(Cc3nc(C(C)C)cs3)CC2)cc1	-48.4
Cc1nc(N2CCN(S(=O)(=O)c3ccc(Br)cc3)CC2)c2c(C)c(C)sc2n1	-10.7
COc1ccccc1N1CC(C(=O)OCc2nc(N)nc(Nc3ccccc3)n2)CC1=O (centres unmarked)	-15.8
Cc1nn(-c2ccccc2)c(C)c1NC(=O)COC(=O)C1CC(=O)N(CCc2ccccc2)C1 (centres unmarked)	9.52
CCOC(=O)N1CCN(CC(=O)Nc2nc3ccccc3s2)CC1	-35.5
CCOC(=O)CC(C#N)c1cn(C)c2ccccc12 (centres unmarked)	-17.8
CN(CCCC(=O)Nc1ccncc1)S(=O)(=O)c1ccc(Cl)cc1	-53.8
Cc1ccc(CCC(=O)Nc2ncc(Cc3cccc(Cl)c3Cl)s2)o1	51.7
O=c1c2ccccc2[nH]c(=S)n1CCN1CCCCC1	-1.11
Cc1ccc(C(C)C)c(OCCN2CCc3ccccc3C2)c1.Cl	14.5
CCc1cccc(C)c1NC(=O)CN(C)Cc1ccccc1F.O=C(O)C(=O)O	-23.8
CCOc1cc(/C=N/NC(=O)c2ccncc2)ccc1OS(C)(=O)=O	-3.33

Compound	hERG current change (%, negative = inhibition) at 10uM [%]
CCCCCCSc1ccc([C@@H]2[C@H]3C(=O)N(C)C(=O)[C@H]3[C@]3(C(=O)OC)CCCCN23)cc1.O=C(O)C(F)(F)F	-10.9
CC(CNC(=O)CCc1nnc2ccc(N3CCC4(CC3)OCCO4)nn12)c1ccccc1 (centres unmarked)	-0.296
COc1ccccc1N1CCN(c2cnccn2)CC1	-2.25
CN1C(=O)/C(=N\OC(=O)c2ccccc2Cl)c2ccccc21	-42.8
COc1ccc(CCN(C)C2CCCN(C(=O)c3ccnn3C)C2)cc1OC (centres unmarked)	-21.1
COc1cc(/C=N/Nc2cccc(C)c2)ccc1OC(=O)c1ccco1	23.4
Cc1nc2nc(-c3ccccc3)[nH]n2c(=O)c1C	-3.77
COc1ccccc1OCC(=O)N1CCC2(CC1)CC(=O)c1ccccc1O2	-40.2
O=C(NC1CC(=O)N(c2ccc(F)cc2)C1)N1CCN(C(=O)c2ccco2)CC1 (centres unmarked)	-63
CNc1ccc(NC(C)=O)cc1[N+](=O)[O-]	1.68
COCCCNC(=O)CC(NS(=O)(=O)c1ccc(F)cc1)c1ccc(OC)cc1 (centres unmarked)	-1.73
COC(/C=C/Nc1ccc(C)cc1)=C(C#N)C#N	-38
NC(=S)N/N=C/c1coc2ccc(F)cc2c1=O	10.3
COc1ccc(S(=O)(=O)N(C)c2ccc(C(=O)NC3CC3)cc2)cc1	-12.6
O=C(COc1ccc(Cl)cc1Cl)N1CCN(C(=O)c2ccco2)CC1	20.6
CCN(CC)c1ccc2cc(C(=O)NCc3ccc(F)cc3)c(=N)oc2c1	-23.4
CCOc1ccc(CNC(=O)CCC(=O)n2ncc3ccc(Cl)cc32)cc1	-1.82
Cc1ccc(NC(=O)Cn2c(=O)n(CCC(=O)NC3CCN(Cc4ccccc4)CC3)c(=O)c3ccccc32)cc1	-1.53
CCc1ccccc1NC(=O)CN1CCN(C(=O)C2CCN(C(=O)/C=C/c3ccccc3)CC2)CC1	-72.9
CC1=CC(C)C2(COC(=O)Nc3ccccc3)COC(C)C1C2C (centres unmarked)	-3.03
COc1ccccc1Cn1c(=O)c2ccccc2n2c(SCC(=O)N3CCCCC3)nnc12	15.2
CCN(CC)CCN(C(=O)Cn1nnc(-c2ccc(OC)c(OC)c2)n1)C(C(=O)NC1CCCC1)c1ccc(F)cc1 (centres unmarked)	-35.1
Cc1cc(C)c(S(=O)(=O)NCC(c2cccnc2)N2CCN(Cc3ccccc3)CC2)c(C)c1 (centres unmarked)	-69.5

Compound	hERG current change (%, negative = inhibition) at 10uM [%]
O=C(CCn1c(=O)oc2ccccc21)NCCCN1CCN(c2ccc(F)cc2)CC1	-66.2
CCn1c(CCNC(=O)c2cccs2)nnc1SCC(=O)Nc1cccc(Cl)c1	-64.5
CC1(C)CC2CC(C)(CN2C(=O)c2cc(-c3ccccc3O)on2)C1 (centres unmarked)	12.7
COc1ccc(OCC(=O)Nc2ccc(N3CCN(C(=O)c4ccccc4)CC3)c(Cl)c2)cc1	-19.4
CC(C)CC(=O)Nc1nnc(SCC(=O)NCc2ccc3c(c2)OCO3)s1	17.7
CCN1CCN(c2ccc(S(=O)(=O)N3CCOCC3)cc2NC(=O)C(C)Oc2cccc(Cl)c2)CC1 (centres unmarked)	-70.8
C#CC1(NC(=O)NC(C)(C)C)CCCCC1	15.7
CCCc1cc(Nc2cccc(OC)c2)n2ncnc2n1	-28.5
Cc1ccc2nc(N3CCN(C(=O)c4ccc(F)cc4)CC3)c(C#N)cc2c1	-73.6
O=C(c1ccc2c(c1)OCO2)C1CCCN(C(=O)C2CCOCC2)C1 (centres unmarked)	7.74
CCOc1ccccc1CN1CCCC(C(=O)c2ccc(OC)c(OC)c2)C1 (centres unmarked)	-74.2
CN(C)CCSc1nc(N)c2c3c(sc2n1)CN(C)CC3	9.66
Cc1ccccc1C(=O)Nc1ccnn1C1CCN(Cc2cnn(C)c2)CC1	-26.5
CN1CCc2c(C#N)c(N3CCOCC3)nc(NCC3CCCO3)c2C1 (centres unmarked)	11.5
Fc1ccc(C(CCNCc2cccs2)c2ccco2)cc1 (centres unmarked)	-66.8
Cc1ccc(C)c(NC(=O)CN(C)C(=O)[C@@H](NC(=O)c2ccc(C(C)(C)C)cc2)C(C)C)c1	-16.5
Cc1ccc(OCCCC(=O)Nc2ccc(S(=O)(=O)N3CCOCC3)cc2)cc1	-25.7
O=C(N/N=C/c1ccc(Br)s1)Nc1ccccc1	4.13
CC(C)(C)c1ccc(OCCOCCn2cnc3ccccc3c2=O)cc1	-36.8
O=C(Nc1ccc2c(c1)OCCO2)c1cc(-c2ccccc2)nc2ccccc12	9.23

Source: paper PMC4336329 (PLoS ONE, 2015)
